# Data reported in PubChem BioAssay AID540356 (Broad Institute, 2011).
# Hit rate of the full screen: of about 2,500 compounds, about 360 (14%) were called active.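 How the source made its calls: active means signal-lowering compounds whose fitted half-maximal concentration AC50 is no higher than ten times their top tested concentration; inconclusive means flat curve with 30 to 70% inhibition, or poor fit; inactive means flat within 30%, signal increase, or AC50 above limit.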 These entries were drawn from the full list.
# Test: non-specific inhibitors of H2O2 luminol chemiluminescence – biochemical, luminescence, no ALR or DTT, cherry-pick, artefact control for ALR inhibitor project, dose response (AID 540356);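 on activity change, negative = inhibition: 0% = median of neutral control wells and -100% = median of quercitin 100 µM wells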
# Conditions: HRP/H2O2 luminol luminescence counterscreen; series mostly up to 10 µM; activity change, negative = inhibition: at the top concentration
SMILES,"activity change, negative = inhibition",AC50
O=C(CC1CCCC1)N1CCCC(Nc2ccc(F)cc2)C1 (stereo not drawn),0.017% (inactive),
Cc1nc(-c2cccc(N)c2)cs1,0.082% (inactive),
Clc1ccc(-n2nnc(-c3nccs3)n2)cc1Cl,-1.28% (inactive),
O=C(CN1C(=O)CCC1=O)NNc1ccc2ccccc2c1,,0.0915 µM (active)
COc1cc(/C=N/NC(=O)C2C3CCCCC32C)cc(Br)c1O (stereo not drawn),-9.25% (inactive),
CC(=NC1CCCC1)c1c(C)[nH]n(-c2nc3ccccc3s2)c1=O,-5.59% (inactive),
CC1C(=O)NN=C1C(=O)N/N=C\c1ccc(O)cc1O (stereo not drawn),,8.82 µM (active)
CN(CC(=O)N1CCN(c2ccccc2)CC1)S(=O)(=O)c1cnc[nH]1,-1% (inactive),
CCCCCC(=O)N/N=C/c1cc(Br)c(O)c(OC)c1,-8.81% (inactive),
Cc1ccn2c(NC(C)(C)C)c(-c3cccs3)nc2c1,-6.03% (inactive),
COc1ccc(N2CCN(C(=O)CCNC(=O)c3ccc(C(C)(C)C)cc3)CC2)cc1,-1.79% (inactive),
O=C(Nc1ccccc1N1CCCC1)c1ccccc1F,-1.54% (inactive),
Cc1cccc(N2CCN(C(=O)C3CCCN(S(=O)(=O)c4cnc[nH]4)C3)CC2C)c1 (stereo not drawn),-1.73% (inactive),
COC(=O)Cc1ccc(O)c(N)c1,-2.6% (inactive),
Clc1nnc(N2CCCCC2)c2ccccc12,-0.603% (inactive),
C/C(=N\Nc1cccc(Cl)c1)c1ccncc1,3.05% (inactive),
CC(C)Cc1nc2ccc(N)cc2[nH]1,-7.18% (inactive),
Cc1nnc2sc(SCc3cccc(Cl)c3)nn2c1=O,-3.49% (inactive),
O=C(CN1CCN(c2ccc(O)cc2)CC1)Nc1ccc(S(=O)(=O)N2CCCC2)cc1,-5.81% (inactive),
O=C1CCC(=O)N1CNc1ccc(Oc2ccccc2)cc1,0.862% (inactive),
CSCc1ccc(C(=O)NC(C)c2ccc(-n3ccnc3)cc2)cc1 (stereo not drawn),8.36% (inactive),
CC(C)=NNc1nc(-c2ccccc2)cs1,16.3% (inactive),
Cc1cccc(C(=O)Nc2ccc(O)cc2)c1,-13.4% (inactive),
COc1ccc(C2SCC(=O)N2c2ccc(F)cc2)cc1 (stereo not drawn),0.747% (inactive),

SMILES,"activity change, negative = inhibition",AC50
O=c1/c(=C/c2ccc(O)cc2)sc2n1CCCN=2,,9.71 µM (active)
Nc1ccc2nc(COc3ccccc3)[nH]c2c1,-2.37% (inactive),
COc1ccc(N2CCN(CC(=O)Nc3ccc(C)c(C)c3)CC2)cc1,-1.61% (inactive),
COc1cc(/C=N/NC(=O)CCN2CCCCC2)ccc1O,,8.16 µM (active)
Cc1cc(C(=O)NNc2ccccc2F)no1,,8.51 µM (active)
FC(F)(F)c1ccc(-c2nc(=S)[nH][nH]2)cc1,-5% (inactive),
Brc1ccc(CN2CCN(c3ccccc3)CC2)o1,-0.297% (inactive),
S=c1[nH]cc(-c2ccccc2)[nH]1,-10.6% (inactive),
Cc1c(/C=N\NC(=O)c2ccc(F)cc2)cnn1C,-0.44% (inactive),
O=C(NNc1cc(Br)c(O)c(Br)c1)c1ccccc1,-1.51% (inactive),
Cc1cc(C)c(S(=O)(=O)Nc2ccc(O)cc2)c(C)c1,,9.93 µM (active)
COc1cc(/C=N/N2C(=O)C3C4C=CC(CC4)C3C2=O)ccc1O (stereo not drawn),-1.77% (inactive),
O=C(O)c1ccc(CSc2nc3ccc(NC(=O)c4ccccc4C(=O)O)cc3s2)cc1,-0.1% (inactive),
CC(C)C1C(C#N)=C(N)Oc2n[nH]c(-c3cccs3)c21 (stereo not drawn),-0.778% (inactive),
Cc1[nH]c2ccccc2c1/C=N/NC(=O)Cc1cccs1,0.71% (inactive),
Nc1ccc(-c2nc3cc(N)ccc3o2)cc1,-2.98% (inactive),
O=C1NC(=O)/C(=C\c2ccc(O)cc2O)S1,,7.54 µM (active)
CNc1nnc(-c2cccc(N(C)C)c2)s1,,1.05 µM (active)
COc1cc(/C=N/n2c(C)n[nH]c2=S)ccc1OCc1ccccc1,-10.1% (inactive),
O=C(O)c1ccc(CSc2nc3ccccc3o2)cc1,-3.53% (inactive),
COc1cc(OC)cc(-c2cn[nH]c2N)c1,0.221% (inactive),
C=CCn1c(-c2ccc(N)cc2)nc2ccccc21,-1.15% (inactive),
Cc1cccc(Oc2ccc3c(c2)cc(C(=O)O)n3C)c1,-1.07% (inactive),
NNC(=O)c1cccc(COc2ccccc2Br)c1,2.34% (inactive),

SMILES,"activity change, negative = inhibition",AC50
O=C(CCn1cnc2ccccc21)N/N=C/c1ccc(O)cc1,,9.88 µM (active)
CC12CCC(C(=O)N/N=C/c3ccc(O)cc3)(OC1=O)C2(C)C (stereo not drawn),,8.23 µM (active)
COc1cc(-c2csc(CCn3nc(C)cc3C)n2)cc(OC)c1OC,-1.1% (inactive),
Nc1[nH]c(N=NC(=O)c2ccc(F)cc2)c2ccccc12,,> 10 µM (inactive)
Cc1cc(C)n2cc(CSc3nc4ccccc4[nH]3)nc2n1,-2.68% (inactive),
C/C(=C\c1ccc(N)cc1)c1nc2ccccc2[nH]1,,6.64 µM (active)
Cc1cc(C(=O)NNc2ccc(F)cc2F)no1,2.69% (inactive),
Cc1ccc2nc(-c3cccc(N)c3)[nH]c2c1,-2.99% (inactive),
CC(=O)Nc1nc(C)c(-c2csc(Nc3ccc(O)cc3)n2)s1,-8.34% (inactive),
O=C(O)Cn1cc(C(=S)N2CCCCC2)c2ccccc21,-14.5% (inactive),
COc1ccc(C(=O)N2CCN=C2SCc2cccnc2)c(OC)c1,-0.521% (inactive),
C/C(=N\Nc1nc2ccccc2[nH]1)c1cccs1,-8.06% (inactive),
O=C(Cc1ccccc1)NNc1c2ccccc2nc2ccccc12,-6.89% (inactive),
Cc1cc(C)nc(NN2C(=O)/C(=C/c3ccc(O)cc3)SC2=S)n1,-1.81% (inactive),
CCN(CC)c1ccc(/C=N/NC(=O)c2ccco2)c(O)c1,-2.67% (inactive),
O=C(NC1CCCCC1)N1CCN(c2ccc(Cl)cc2)CC1,-0.46% (inactive),
Fc1ccc(CN2C3=NCCN3c3ccccc32)cc1,-0.206% (inactive),
CC(C)c1ccc(NC2CCCN(C(=O)c3cc(C(C)C)nc(N)n3)C2)cc1 (stereo not drawn),-1.39% (inactive),
CC(C)(C)c1ccc(-c2nc3cc(N)ccc3o2)cc1,-0.704% (inactive),
C/C(=N\Nc1nc2ccccc2[nH]1)c1ccc2c(c1)OCO2,-0.401% (inactive),
Nn1c(Nc2ccccc2)nc2sc3c(c2c1=O)CCCC3,-4.23% (inactive),
CCCn1c(CCC(=O)O)ccc1-c1cccs1,-6.04% (inactive),
COc1ccc(CC(=O)N2CCN=C2SCc2ccc([N+](=O)[O-])cc2)cc1,-0.324% (inactive),
COc1cccc(-c2noc(Cn3nc(C)c([N+](=O)[O-])c3C)n2)c1,-1.36% (inactive),

SMILES,"activity change, negative = inhibition",AC50
COc1ccc(N2C(=O)CSC2c2ccc([N+](=O)[O-])cc2)cc1 (stereo not drawn),0.574% (inactive),
N#Cc1cnn(-c2ccccc2)c1NC(=O)CN1CCN(c2ccccc2)CC1,-1.31% (inactive),
COc1ccc(Cc2nc3ccccc3n2CC(=O)N/N=C/c2ccc(O)cc2)cc1OC,-5.93% (inactive),
CN(C)c1ccc(NC(=O)CN2CCN(S(=O)(=O)c3cc(Cl)ccc3Cl)CC2)cc1,-1.2% (inactive),
Oc1ccc(O)c(-c2cnns2)c1,,5.54 µM (active)
CC(C(=O)NC1C=CS(=O)(=O)C1)N1C(=O)/C(=C\c2ccccc2)SC1=S (stereo not drawn),-1.27% (inactive),
CC(NC(=O)c1ccccc1)C(=O)N/N=C/c1ccc(O)cc1 (stereo not drawn),-7.56% (inactive),
COc1cc(/C=N/N2C(C)CCCC2C)cc(Br)c1O (stereo not drawn),-7.59% (inactive),
Cc1ccc(CN2CCSc3ccc(C(=O)NCCCN4CCN(C)CC4)cc32)cc1,-4.31% (inactive),
Cc1ccc(-c2nc(Nc3cccc(C)c3)sc2CC(=O)O)cc1,-2.49% (inactive),
CN(C)c1ccc(C(=O)Nc2nc3c(s2)CCCC3)cc1,-0.229% (inactive),
Nc1ncc(-c2ccccc2)c(-c2ccc(O)cc2O)n1,-18.7% (inactive),
CC(=O)c1ccc(S(=O)(=O)N2CCNC(=O)C2)cc1,0.022% (inactive),
O=C1CSC(=S)N1c1ccc(O)cc1,-14.2% (inactive),
O=C(N/N=C\c1cccc(Cl)c1)c1ccc(Cn2cccn2)o1,-1.36% (inactive),
O=C(Nc1ccc(O)cc1)c1ccc(C(=O)c2ccccc2)o1,-0.476% (inactive),
COc1c(F)c(F)c(C(=O)O)c(Nc2ccc(C)cc2C)c1F,-2.48% (inactive),
CC(=O)Nc1ccc(N2C(=O)CSC2c2ccccc2)cc1 (stereo not drawn),3.31% (inactive),
Cc1cccc2nc(-c3cccnc3)c(Nc3ccccc3)n12,0.126% (inactive),
O=c1[nH]c(/C=C\c2cccc(Cl)c2)nc(O)c1[N+](=O)[O-],2.32% (inactive),
Cc1cc(C(=O)N2CCCC(Nc3ccc(C(C)C)cc3)C2)nn1C (stereo not drawn),-3.19% (inactive),
Cc1occc1C(=O)NCCCCc1ccccc1,-2.42% (inactive),
CCn1c(/C=C/c2ccc(O)cc2)nc2ccccc2c1=O,-1.78% (inactive),
COc1ccc(-c2n[nH]c(=S)n2Cc2ccco2)cc1,-2.38% (inactive),

SMILES,"activity change, negative = inhibition",AC50
COc1cccc(NC(=O)CN2CCN(c3ccc(F)cc3)CC2)c1,0.116% (inactive),
Cc1cc(Oc2ncccc2[N+](=O)[O-])c2cc(Cl)ccc2n1,0.22% (inactive),
N#Cc1ccc(CSc2nnc(NC(=O)c3ccc(=O)[nH]c3)s2)cc1,-1.28% (inactive),
CCCn1cnc2cc(NCc3ccccc3O)ccc21,1.95% (inactive),
COc1ccc(N2C(=O)CSC2c2ccncc2)cc1 (stereo not drawn),-0.02% (inactive),
COc1ccc(C2NC(=O)CS2)cc1OC (stereo not drawn),7.69% (inactive),
CN(C)c1ccc(NC(=O)CN2CCc3ccccc3C2)cc1,-5.48% (inactive),
COc1ccccc1N1CCN(S(=O)(=O)c2ccccc2)CC1,5.49% (inactive),
Oc1ccc(C2CNCCc3c2cc(O)c(O)c3Cl)cc1 (stereo not drawn),,5.92 µM (active)
N#CC1=C(N)Oc2n[nH]c(-c3cccs3)c2C1c1ccco1 (stereo not drawn),-15% (inactive),
Cn1cccc1CC(=O)N/N=C/c1ccc([N+](=O)[O-])cc1,-1.17% (inactive),
CCc1[nH]nc(C(=O)N2CCCC(Nc3ccc(C(C)C)cc3)C2)c1C (stereo not drawn),-2.33% (inactive),
Cc1ccc(Sc2ccc(S(=O)(=O)Nc3ccc(C(=O)O)cc3)cc2)cc1C,-7.49% (inactive),
O=C(C1CCCN(S(=O)(=O)c2cnc[nH]2)C1)N1CCN(c2ccc(Cl)cc2)CC1 (stereo not drawn),-7.06% (inactive),
CCN(CC)c1ccc(NC(=O)c2nc3nc(C)cc(C(F)F)n3n2)cc1,,10.3 µM (active)
Nc1ccc2nc(-c3ccccc3)[nH]c2c1,,9.02 µM (active)
O=c1ccsn1Cc1ccccc1,-0.761% (inactive),
S=c1[nH]nc(-c2ccco2)n1Cc1ccccc1,-8.45% (inactive),
COc1cccc(/C=N/NC(=O)CNC(=O)c2ccncc2)c1O,-1.7% (inactive),
S=c1nc(-c2cc(Cl)cc(Cl)c2)[nH][nH]1,-2.06% (inactive),
O=C(NCC(c1cccnc1)N1CCN(c2ccc(F)cc2)CC1)c1ccco1 (stereo not drawn),-1.53% (inactive),
COc1cc(/C=N/NC(=O)CNC(=O)c2ccncc2)ccc1O,-3.2% (inactive),
